Results from PubChem BioAssay (NCI).
This is part of a sample that, as a whole, favours compounds with a hit. Of some 83,000 tested, about 20% had one in any assay.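 Testing used 96-well plates and a 48-hour single-concentration exposure. Example: -40 means 40% of the starting cells died.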 Unmarked numbers belong to inactive results. Active and inactive are the calls of the source. The calls were made as follows: active = growth percent below 10; inactive = the rest.

Assays:
Experiment in all cases: NCI-60 one-dose screen, 48 h (100 = growth as untreated, 0 = no growth, -100 = all killed)
Conditions in all cases: 10 µM unless noted
[1] = system: DU-145 prostate
[2] = system: K-562 leukemia
[3] = system: MALME-3M melanoma
[4] = system: MDA-MB-231 breast
[5] = system: RXF 393 renal
[6] = system: SF-268 CNS
[7] = system: SF-295 CNS
[8] = system: SF-539 CNS
[9] = system: UACC-257 melanoma
[10] = system: M14 melanoma
[11] = system: HCT-15 colon
[12] = system: HT29 colon
[13] = system: SNB-75 CNS
[14] = system: U251 CNS
[15] = system: PC-3 prostate
[16] = system: SK-MEL-5 melanoma
[17] = system: UACC-62 melanoma
[18] = system: LOX IMVI melanoma
[19] = system: SK-MEL-28 melanoma

Row | SMILES | growth [1] | growth [2] | growth [3] | growth [4] | growth [5] | growth [6] | growth [7] | growth [8] | growth [9] | growth [10] | growth [11] | growth [12] | growth [13] | growth [14] | growth [15] | growth [16] | growth [17] | growth [18] | growth [19]
1 | COCCn1cc(-c2nc(-c3cc4cccnc4n3C)cs2)c2cc(OC)ccc21 | 76.7% | 9.5% (active) | 108% | 27.5% | 78.3% | 71.3% | 66.1% | 66.9% | 74.3% | 63.7% | 32.1% | 48.2% | 47.7% | 59% | 16.1% | 26.7% | 61.7% | 38.2% | 88.3%
2 | CC(C)(C)[C@H](OCc1cn([C@H]2C[C@@H](O)[C@@H](CO)O2)c(=O)[nH]c1=O)c1ccc(C#Cc2ccccc2)cc1[N+](=O)[O-] | 86.4% | 60.5% | 84% | 91.7% | 47.2% | 81.5% | 82% | 97.1% | 83.5% | 45.1% | 69.8% | 62.3% | 67% | 68.9% | 19.3% | 75.4% | 66.9% | 84.7% | 101%
3 | Oc1ccc(Cc2ccc(O)c3ncccc23)c2cccnc12 | 23.5% | 9.66% (active) | -14.1% (active) | 5.46% (active) | 9.57% (active) | 27.5% | -20.5% (active) | 14.1% | -8.29% (active) | 17% | 13.1% | 57.6% | 12.9% | 6.14% (active) | 5.52% (active) | -47.3% (active) | 1.18% (active) | 16.7% | 30.3%
4 | Cc1ccc(Nc2nc(N)nc(N)c2N=O)cc1Cl | 73.7% | 69.9% | 82.2% | 95.6% | 91.8% | 65.6% | 105% | 82% | 92.2% | 88.4% | 70.6% | 64.3% | 49.5% | 87% | 70.8% |  | 84.6% | 65.4% | 93.5%
5 | Cc1[nH]c(C(=O)Nc2ccccc2OC2CCNC2)c(Cl)c1Cl (centres undefined) | 93.5% | 52.2% | 97.5% | 54.4% | 76.8% | 75.7% | 95.5% | 85.6% | 107% | 98.5% | 77.7% | 77.8% | 65.2% | 64.4% | 80.2% | 85.8% | 68.1% | 30.7% | 106%
6 | O=C(OCC(O)(CO)C(=O)NC12CC3CC(CC(C3)C1)C2)c1ccc(Cl)cc1 (centres undefined) | 108% | 91.4% | 103% | 101% | 101% | 99.7% | 93.1% | 107% | 99.2% | 98.7% | 104% | 94.8% | 97.6% |  |  | 101% | 97.4% | 95.2% | 113%
7 | C[C@@H]1N=C(c2ccc(Cl)cc2Cl)Nc2nc3ccccn3c2C1=O | 64.8% | 23.6% | 43.7% | 64.6% | 80.2% | 58.9% | 14.5% | 53% | 52.4% | 31.1% | 35.1% | 7.68% (active) | 58.7% | 41.4% | 39.1% | 39.6% | 40.5% | 51.3% | 60.7%
8 | Cc1ccc(C2=Nc3c(N)nc(N)nc3NC(c3cccc(Nc4ccnc5cc(C(F)(F)F)ccc45)c3)C2)cc1 (centres undefined) | 46.6% | 8.46% (active) | 39.1% | 34.8% | 23.6% | 29.7% | 15.8% | 40.3% | 62.3% | 11.1% | 15.2% | 1.9% (active) | 7.55% (active) | 12.8% | 16.5% | 17.6% | 40.8% | -2.42% (active) | 66.8%
